Cruzain inh Det: inhibitors of Trypanosoma cruzi cruzain with detergent; P25779; purified cruzain, Z-FR-AMC fluorescence, 0.01% Triton; Potency, µM, for inactives: max response, negative = inhibition, usual class: inhibitors; actives 0.43% (n = 200,000); AID 1478;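 also: potency is read from the fitted curve at half-maximal effect; plate controls were neutral wells for no effect and buffer without enzyme for full effect; nearly all actives have a fitted effect of over 40% in size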
Target sequence (P25779 123-467 limits assumed): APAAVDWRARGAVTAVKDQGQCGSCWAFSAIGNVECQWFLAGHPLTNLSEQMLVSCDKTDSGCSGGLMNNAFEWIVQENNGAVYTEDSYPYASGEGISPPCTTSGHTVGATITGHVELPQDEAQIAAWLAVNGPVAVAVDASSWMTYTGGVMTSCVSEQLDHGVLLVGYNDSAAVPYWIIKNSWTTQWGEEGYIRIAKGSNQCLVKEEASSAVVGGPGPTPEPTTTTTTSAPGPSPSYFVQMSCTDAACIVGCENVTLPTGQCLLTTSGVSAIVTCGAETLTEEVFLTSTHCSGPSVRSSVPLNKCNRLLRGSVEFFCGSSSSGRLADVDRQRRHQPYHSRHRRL
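Cysteine protease activity tested under reducing, mildly acidic conditions (100 mM sodium acetate pH 5.5, 5 mM DTT) plus 0.01% Triton X-100. Cruzain 1.5 nM; substrate Z-FR-AMC 2 uM; 15 min compound preincubation at room temperature.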
NS1 function inh: blocks influenza NS1 protein function. Potency, µM (doses to about 46.1 µM), for the others: at the top dose activity, positive = more growth. actives 0.4% (n = 270,000); calls by dose curve; also: potency is read from the fitted curve at half-maximal effect; actives are rising curves; nearly all actives have a fitted effect of over 50% in size
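Recovery from NS1-induced slow growth read by OD600 in budding yeast switched to galactose assay medium (pH 6.0, -URA) at 1:100 dilution. Compound 23 nl per well; the matching strain lacking NS1 serves as control.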
Cruzain inh noDet: blocks cruzain activity in detergent-free assay; P25779; purified cruzain, Z-FR-AMC fluorescence, no detergent; Potency, µM, inactives show max response, negative = inhibition, hits mostly inhibitors; actives 2.3% (n = 200,000); AID 1476;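 also: potency is read from the fitted curve at half-maximal effect; plate controls were enzyme without inhibitor for no effect and buffer without enzyme for full effect; nearly all actives have a fitted effect of over 40% in size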
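Detergent-free condition (0.00005% Triton X-100) in acetate buffer pH 5.5 with DTT. 1.5 nM enzyme and compound were pre-mixed 15 min, then 2 uM Z-FR-AMC substrate added; reaction progress from fluorescence change between first and third reads (60 s).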
Flu NS1 inh: validation of influenza NS1 protein function inhibitors; shares compounds with NS1 function inh; influenza NS1 function cell assay, 15-point titration; activity change, negative = inhibition, % at 32.9 µM; 1,400 tested, under 10 active; calls by dose curve; also: 0% is about no effect
PR8 titer: reduces influenza A/PR/8/34 replication in MDCK cells. MDCK infected influenza A/PR/8/34, virus titer TCID50; active compounds read low. virus titer (log TCID50), log10 TCID50 at 5 µM. actives 30% (n = 95). shares compounds with NS1 function inh; call rule not given here
The depositor's hits bear a star; ? = inconclusive; / = no result given; ! = not confirmed by another sample. The entries come from a sample that favours hits as a whole. Unless noted, calls follow the shape of the dose curve; as a rule, active = well fitted curve in the direction sought with a large enough effect; inconclusive = small, poorly fitted or top-dose-only effect, or another doubt; inactive = no such curve, though single readings can be large; an effect the other way counts as inactive or inconclusive.

SMILES	Cruzain inh Det	NS1 function inh	Cruzain inh noDet	Flu NS1 inh	others
COc1ccc(/C=C2/C(=O)N(c3c(F)c(F)c(F)c(F)c3F)N=C2C)cc1	/	11µM*	/	12
COCCNC(=O)c1ccc2c(=O)n(CCc3ccccc3)c(SCC(=O)CC(=O)OC)nc2c1	-9%	/	?	/
Cc1cc(-c2ccccc2)c2c(=O)[nH][nH]c2n1	-2%	10µM*	2%	?
NC(N)=NC(N)=Nc1ccccc1 (tested in a mixture with another compound)	1%	-1%	4%	/
O=[As](O)(O)c1ccc2nc3cc([As](=O)(O)O)ccc3nc2c1	-3%	-3%	5%	/
Cc1cc(C)cc(N2C(=O)CS(=O)(=O)C23C(=O)N(Cc2ccc(F)cc2)c2ccc(C)cc23)c1 (stereo not given)	-5%	/	?	/
CCOC(=O)CSc1nc2cc(C(=O)NCc3ccco3)ccc2c(=O)n1C1CCCCC1	0%	1%	?	/
COc1ccc2cc(/C=N/NC(=O)c3ccc(CN(c4cccc(Cl)c4Cl)S(C)(=O)=O)cc3)c(Cl)nc2c1	-12%	13µM*	25µM*	?
Cc1c(C(=O)NCCC2=CCCCC2)oc2ccc(S(=O)(=O)N3CCOCC3)cc12	-3%	-10%	?	/
Cc1ccc(-n2c(SCC(=O)Nc3ccc4c5c(cccc35)CC4)nc(O)c(C)c2=O)cc1	-14%	7.9µM*	?	38
O=C(COC(=O)C1C2CC3OC(=O)C1C3C2)Nc1ccc(Br)cc1 (stereo not given)	/	-1%	/	/
Cc1cc(-c2csc(NC(=O)c3ccc(=O)n(C)n3)n2)c(C)n1CC1CCCO1 (stereo not given)	-9%	20µM*	?	12
CSc1ncc2c(n1)-c1ccccc1N(Cc1ccc(Cl)cc1)S2(=O)=O	4%	/	-17%	/
CCCOc1ccc(NC(=O)CC2C(=O)N(c3cccc(OC)c3)C(=O)N2Cc2cccs2)cc1 (stereo not given)	-7%	/	12%	/
O=C1NC(=O)C(c2ccccc2[N+](=O)[O-])=C1Nc1ccc(O)c(Cl)c1	-4%	35µM*!	-6%	-13
O=C(Nc1ccccc1Cl)Oc1ccc2ccccc2c1	/	?	/	1
CCOC(=O)c1cccc(NC(=O)CCc2c(C)nn(-c3ccc(N4CCCCC4)nn3)c2C)c1	-6%	/	?	/
O=S(=O)(O)c1ccc2c(N=Nc3c(O)ccc4ccccc34)cccc2c1	-12%	0%	24%	/
Cc1oc(C)c2c(=O)ccc3c(c12)OC(N)=C(C#N)C3c1ccc(F)cc1 (stereo not given)	-18%	8.9µM*	-11%	7
Cc1cc(C)c2c(n1)SCCN2C(=O)Nc1ccc(C(=O)Nc2ccc(C(C)C)cc2)cc1	-10%	/	-2%	/
Cc1cccc(NC(=O)c2cc3ccccc3oc2=O)c1	/	0%	/	/
COc1ccc(N(CC(=O)NCCC(C)C)C(=O)c2snc(C(=O)NC3CCCCC3)c2N)c(OC)c1	/	13µM*	/	5
COCCNC(=O)c1ccc2c(c1)N(Cc1cc(C)ccc1C)C(=O)c1ccccc1S2=O (stereo not given)	-1%	/	?	/
O=C(N/N=C/c1cccc2ccccc12)c1ccccc1Cl	/	-44%	/	/
CCc1ccc2[nH]c(=O)c(C3C(C#N)=C(N)Oc4c3ccc3cccnc43)cc2c1 (stereo not given)	-3%	-76%	3%	/
SMILES	Cruzain inh Det	NS1 function inh	Cruzain inh noDet	Flu NS1 inh	others
COC(=O)c1ccc(N2NC(=O)/C(=C/c3cc(OC)c(OC)c(OC)c3)C2=O)cc1	/	5%	/	/
O=C(Nc1ccc2oc(-c3cccc4ccccc34)nc2c1)c1ncn[nH]1	-3%	3%	?	/
CN(CCc1ccccn1)c1ccc2c(c1)C(=O)c1ccccc1-2	-10%	-31%	-12%	/
COC(=O)[C@H](COC(C)(C)C)NC(=O)O[C@H]1C(=O)c2cc(OC)ccc2O[C@@H]1c1ccc(OC)c(Br)c1	-2%	/	21%	/
CC1=C(C(=O)O)N2C(=O)C(NC(=O)C(N)c3ccccc3)C2SC1 (stereo not given)	0%	/	4%	/
COc1ccc(CNC(=O)C2CCN(S(=O)(=O)N3CCCC3)CC2)c(OC)c1	/	?	/	-23
Cc1ccc(-c2noc(C3CCCN(C(=O)c4ccccc4Br)C3)n2)o1 (stereo not given)	/	?	/	-10
Cc1ccc(CN2CCCn3nc(C(=O)NCc4ccc(N(C)C)cc4)cc3C2=O)cc1	-4%	/	-2%	/
O=C(N/N=C/c1ccncc1)c1cc2c(ccc3ccccc32)o1	-6%	-4%	-1%	/

Source: PubChem (National Center for Advancing Translational Sciences (NCATS))
